# Records with an inconclusive call do not appear. A call without a number means that no potency is given here. Calls of active or inactive are those of the source. Calls follow the shape of the full dose curve. Bridge positions count the residues as written; N and C are the ends. Square brackets hold non-standard residues; d marks the D form. Peptide text beside a SMILES is read from it. * marks the point of attachment. Octanoyl(6-Me) = CCC(C)CCCCC(=O)*; Dab = NCC[CH](N)C(=O)O
# Assay: Primary qHTS for Vero E6 cytotoxicity: counterscreen for inhibitors of SARS-S pseudo-typed particle cell entry (AID 1479150)
# Settings: cell viability; series mostly up to 57.1 µM
SMILES,Potency,"activity change, negative = cytotoxicity"
O=C(Cc1cccs1)NC1C(=O)N2C(C(=O)[O-])=C(C[n+]3ccccc3)CSC12 (centres undefined),inactive,–
COC(=O)N[C@H](C(=O)N1CCC[C@H]1C(=O)Nc1ccc([C@@H]2CC[C@@H](c3ccc(NC(=O)[C@@H]4CCCN4C(=O)[C@@H](NC(=O)OC)C(C)C)cc3)N2c2ccc(C(C)(C)C)cc2)cc1)C(C)C,inactive,–
CC(C)(C)C(=O)OCC(=O)[C@H]1CC[C@H]2[C@@H]3CCC4=CC(=O)CC[C@]4(C)[C@H]3CC[C@]12C,inactive,–
NC(=O)OCC(O)COc1ccc(Cl)cc1 (centres undefined),inactive,–
CC(C=CC1=C(C)CCCC1(C)C)=CC=CC(C)=CC(=O)Oc1c(C)c(C)c2c(c1C)CC[C@@](C)(CCC[C@H](C)CCC[C@H](C)CCCC(C)C)O2,–,-3.15% [at 5.34 µM] (inactive)
CCC(C)CCCCC(=O)NC(CCN)C(=O)NC(C(=O)NC(CCN)C(=O)NC1CCNC(=O)C(C(C)O)NC(=O)C(CCN)NC(=O)C(CCN)NC(=O)C(CC(C)C)NC(=O)C(Cc2ccccc2)NC(=O)C(CCN)NC1=O)C(C)O (centres undefined) ({Octanoyl(6-Me)}-[Dab]T[Dab][Dab][Dab]FL[Dab][Dab]T; lactam 4-C; configuration not given here),inactive,–
O=C[C@H](O)[C@@H](O)[C@H](O)[C@H](O)CO,inactive,–
CCCCCCCCCCCCCCCCOc1nc2ccc(C)cc2c(=O)o1,inactive,–
CCCC(=O)O[C@]1(C(=O)COC(C)=O)CC[C@H]2C3C[C@H](F)C4=CC(=O)C=C[C@]4(C)[C@@]3(F)[C@@H](O)C[C@@]21C (some centres undefined),inactive,–

# Source: PubChem BioAssay (NCATS)
